For one assay, the system named is SERPINA7 (gene 6906). Description: CCTE_GLTED_hTBG: CCTE's human Thyroxine-binding Globulin (TBG) Inhibition Assay, Great Lakes Toxicology and Ecology Division (GLTED) Lab (AID 2284343; active = hit-call score of the fitted dose curve at least 0.9, where 1 is the maximum;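 also: active chemicals lower fluorescence versus DMSO baseline by displacing probe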). A digest of the protocol:
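Steps: combine TBG with chemical; incubate 2 hours so that disruptors release ANSA; record fluorescence (380 ex, 475 em). Loss of signal was fitted against DMSO controls.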

Assay [1] is described as follows: CCTE_Padilla_ZF_Score.General: CCTE's 144 Hour Post-fertilization zebrafish Assay Score for General Malformation, Padilla Lab (AID 2284411). A digest of the protocol:
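Malformation, death and hatching were scored at 6 dpf by two blinded observers under a stereo microscope. Embryos were dosed singly from 6-8 hpf in sealed plates of 10% Hanks' at 26C and rinsed on 5 dpf; DMSO baseline.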

A short description of assay [2]: CCTE_Padilla_ZF_Score.Craniofacial: CCTE's 144 Hour Post-fertilization zebrafish Assay Score for Craniofacial Malformation, Padilla Lab (AID 2284405). The method in brief:
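Craniofacial defects were scored at 6 dpf by two blinded observers using stereomicroscopy. Exposure of wild-type embryos began at 6–8 hpf in sealed wells of 10% Hanks' solution at 26C, with chemical removed by rinsing at 5 dpf.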

A short description of assay [3]: CCTE_Padilla_ZF_Score.Edema: CCTE's 144 Hour Post-fertilization zebrafish Assay Score for Edema Malformation, Padilla Lab (AID 2284406). A digest of the protocol: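 Edema scored at 6 dpf by two blinded observers under a stereo microscope, in single outbred wild-type larvae exposed from 6-8 hpf in sealed wells (Hanks', 26C, 14:10 h light) and chemical-free after a 5 dpf rinse.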

Assay [4] in a line: CCTE_Padilla_ZF_Score.Spine: CCTE's 144 Hour Post-fertilization zebrafish Assay Score for Spine Malformation, Padilla Lab (AID 2284407). The method in brief:
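Spine malformation scored at 6 dpf by two independent blinded observers under stereomicroscope, after static sealed exposure from 6–8 hpf at 26C in Hanks' solution with rinse on 5 dpf. Positive-direction fit against DMSO control.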

The nature of assay [5]: CCTE_Padilla_ZF_Score.Swim_bladder: CCTE's 144 Hour Post-fertilization zebrafish Assay Score for Swim Bladder Malformation, Padilla Lab (AID 2284408). The method in brief: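 Swim bladder inflation scored at 6 dpf by two blinded observers under a stereo microscope. Exposure ran from 6–8 hpf in sealed wells of 10% Hanks' at 26C, with rinsing at 5 dpf; DMSO served as baseline.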

Assay [6] can be described thus: CCTE_Padilla_ZF_Score.Position: CCTE's 144 Hour Post-fertilization zebrafish Assay Score for Position, Padilla Lab (AID 2284409). A digest of the protocol: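 Wild-type zebrafish embryos (with chorions) exposed singly from 6–8 hpf in sealed wells of Hanks' solution at 26C, rinsed at 5 dpf. At 6 dpf, blinded assessors scored abnormal water-column position by brightfield stereomicroscopy, relative to DMSO.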

A short description of assay [7]: CCTE_Padilla_ZF_Score.Living: CCTE's 144 Hour Post-fertilization zebrafish Assay Score for Viability, Padilla Lab (AID 2284410).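 Also: larval death at 6 dpf judged by absent heartbeat or coagulation.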 A digest of the protocol: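 Mortality at 6 dpf, judged as absent heartbeat or coagulation by two blinded observers, after sealed static exposure beginning at 6–8 hpf at 26C. Larvae were rinsed free of chemical at 5 dpf, and activity was fitted relative to DMSO.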

SMILES strings stand for the structures. Where “and” joins values, the source holds several entries; their conditions need not be identical. Identical values can stand only once. Calls of active or inactive are those of the source. The calls were made as follows, unless noted: active = hit-call score of the fitted dose curve at least 0.9, where 1 is the maximum; inactive = score below 0.9.

As to `Oc1cc(Cl)c(Cl)cc1Cl`, the AC50 in the assay on SERPINA7 (gene 6906) was 40.8 µM (active).

`CCCCCCCCCCCCOS(=O)(=O)O`: in the assay with SERPINA7 (gene 6906), the AC50 is 37.2 µM (active) and 56.4 µM (active).

`CC(C=O)Cc1ccc2c(c1)OCO2` (configuration not stated): in assay [1], the result was inactive.

Consider `O=S(=O)(F)C(F)(F)C(F)(F)C(F)(F)C(F)(F)F`, for which the call in assay [2], in assay [3], in assay [4], in assay [5], in assay [6] and in assay [7] was inactive. Further, the compound was called inactive in assay [1].

For the compound `Oc1c(Br)cc(Br)cc1Br`, the AC50 in the assay on SERPINA7 (gene 6906) is 10.3 µM (active); in assay [1], 2.31 µM (active).

Turning to `Nc1ccc(N)cc1`, the concentration at half-maximal activity (AC50) in the assay with SERPINA7 (gene 6906) is 20.3 µM (active).

As for `COC(F)(C(F)(F)C(F)(F)F)C(F)(C(F)(F)F)C(F)(F)F` (configuration not stated), the call in assay [2], in assay [3], in assay [4], in assay [5], in assay [6] and in assay [7] was inactive. For the same compound, in assay [1], the outcome was inactive.

As to `CCN(CC)C(=O)C(Cl)=C(C)OP(=O)(OC)OC`, the result in assay [1] was inactive.

In the case of `Nc1c(Oc2ccccc2)cc(O)c2c1C(=O)c1ccccc1C2=O`, the AC50 in assay [1] was 14 µM (active).

Regarding `OC(Cc1ccccc1Cl)(Cn1cncn1)C1(Cl)CC1` (configuration not stated), the result in assay [1] was inactive.

Regarding `O=C1C=CC(=O)c2ccccc21`, the compound was classed as inactive in assay [1].

Take `CCOC(=O)C(SP(=S)(OC)OC)c1ccccc1` (configuration not stated): in assay [1], the AC50 is 8.89 µM (active).

With `CC(F)(F)CC(F)(F)F`, the result in assay [2], in assay [3], in assay [4], in assay [5], in assay [6] and in assay [7] was inactive. In assay [1], the result was inactive.

In the case of `Cc1cccc(OP(=O)(Oc2cccc(C)c2)Oc2cccc(C)c2)c1`, in assay [1], the call was inactive.

On to `CCOP(=O)(OCC)SCCSCC`, for which the result in assay [1] was inactive.

Regarding `CCCCCCCCCCCCN(C)C`, in assay [1], the call was inactive.

In the case of `Cc1ccc2nc3sc(=O)sc3nc2c1`, the concentration at half-maximal activity (AC50) in assay [1] was 0.563 µM (active).

As to `C=CCOC(F)(C(F)(F)F)C(F)(F)F`, the compound was called inactive in assay [2], in assay [3], in assay [4], in assay [5], in assay [6] and in assay [7]. For the same compound, the call in assay [1] was inactive.

Turning to `CCCSP(=S)(OCC)Oc1ccc(SC)cc1` (configuration not stated), the AC50 in the assay with SERPINA7 (gene 6906) was 1.52 µM (active).

In the case of `CCCCCCCCCCBr`, the result in assay [1] was inactive.

Take `O=S(=O)(c1ccc(Cl)cc1)c1cc(Cl)c(Cl)cc1Cl`: the AC50 in assay [1] was 27.5 µM (active).

Take `Cc1ccccc1OP(=O)(Oc1ccccc1)Oc1ccccc1`: the AC50 in assay [1] was 2.78 µM (active).

What is called AC50 is the concentration giving half of the maximal activity seen.
